# In all, about 2,300 compounds went through this assay and about 1,200 (52%) were called active. So high a share suggests a set chosen from earlier hits. The list shows a part of the results. Entries with a potency or affinity are not part of this list. A number with no mark means an inactive call. The rule behind the calls is not given here.
# Assay: mammalian cell cytotoxicity, dose response, cytotoxicity control for M. tuberculosis inhibitor project (AID 435019);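 note: 0% = background wells and 100% = vehicle-treated cells; lower values mean fewer viable cells so more cytotoxicity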
# Details: cytotoxicity counter-screen; series mostly up to 40 µM; viability: at the top concentration
row,SMILES,viability [%]
1,COC(=O)CSc1nnc(-c2sc3cc(OC)ccc3c2Cl)n1C,102
2,CNC(=O)COC(=O)c1ccc(-c2nc3ccccc3s2)s1,87.3
3,COc1ccc(COC(=O)CCNC(=O)c2ccc(Cl)cc2)cc1,97.3
4,CNC(=O)c1csc(-c2ccc(Cl)cc2)n1,84.6
5,C/C(=N\Nc1ccc(Cl)c(Cl)c1)c1ccc(-n2ccnc2)cc1,87.4
6,CNc1ncnc2c1ncn2[C@@H]1O[C@H](CO)[C@@H](O)[C@H]1O,119
7,O=C(CCSc1ccccn1)c1ccccc1,90.3
8,O=C(OCC#CCSc1nnc(-c2cccc3ccccc23)o1)c1cccs1,86.7
9,O=C(CCC(=O)NC1CCCCCCC1)Nc1nnc(C(F)(F)F)s1,86.1
10,CCOc1ccc(NC(=S)NC23CN4CN(CN(C4)C2)C3)cc1,96.7
11,COc1ccc(S(=O)(=O)N(C)CC(=O)NCCCn2ccnc2)cc1Cl,95.1
12,CCCOc1ccc(N2CC(C(=O)Nc3ccccn3)CC2=O)cc1 (centres undefined),97.3
13,Nc1ccc(S(=O)(=O)Nc2cnc3ccccc3n2)cc1,100
14,CCOc1ccc(N2C(=O)CS/C2=C(\C(Cl)=C(Cl)Cl)[N+](=O)[O-])cc1,98.2
15,COc1ccc(C(=O)Cn2nc(CNc3ccc(Br)cc3)[n+]3c2CCCCC3)cc1,97.4
16,CCc1nnc(NS(=O)(=O)c2ccc(N/C=C\C(=O)c3cccc(OC)c3)cc2)s1,81.3
17,COc1ccc(C2CC2/C(C)=N/OC(=O)c2ccc(F)cc2)cc1 (centres undefined),107
18,CCCCCC(=O)Nc1cccc2ccccc12,93.4
19,COc1cc(N=Nc2ccc3ccccc3c2)ccc1O,81
20,CCOc1cccc2cc(C(=O)Nc3nccs3)c(=O)oc12,101
21,O=C(O)Cc1cnc[nH]1,91.7
22,O=C(CCl)c1ccc2c(c1)CCN2C(=O)C1CCCCC1,82.9

row,SMILES,viability [%]
1,COc1ccccc1/C=C/C1=NC(=C\C=C/c2ccccc2)/C(=O)O1,94.2
2,C(=C\c1ccccc1)/C=N/Nc1nc2ccccc2s1,83.8
3,COc1ccc(C2CC(=O)C3=C(C2)NC(C)=C(C#N)C3c2ccc(N(C)C)cc2)cc1 (centres undefined),84.2
4,CCOc1ccc(N=CC2=C(O)CC(c3ccco3)CC2=O)cc1 (centres undefined),101
5,CCCCCCc1cc2cc(C(=O)NCc3ccccc3)c(=N)oc2cc1O,96
6,Nc1c(C(=O)Nc2ccc(Br)cc2)sc2nc(-c3ccco3)ccc12,90.5
7,Cc1ccc(NC2Sc3ccccc3NC2=O)cc1Cl (centres undefined),83.3
8,O=C(C[n+]1ccccc1)NNc1ccccc1,102
9,CN(C)C(=O)c1ccc(NC(=O)COC(=O)c2cc3c(s2)CCCCC3)cc1,94.3
10,Cc1ccc(NC(=O)COC(=O)c2ccc(=O)n(Cc3ccccc3)n2)cc1F,99.3
11,COC(=O)c1ccc(Cn2cc(C(F)(F)F)cc([N+](=O)[O-])c2=O)cc1,101
12,COc1ccc(C(=O)COC(=O)[C@H](C)Nc2ccc(C(F)(F)F)cc2[N+](=O)[O-])cc1,97.9
13,CCOC(=O)CSc1nsc(SCC(=O)OCC)c1C#N,96.2
14,CCOc1ccc(N=c2scc(-c3ccccc3)n2CCO)cc1,96
15,Oc1ccc2cc(Br)ccc2c1CN1CCCC1,84.9
16,CSc1cc(-c2ccncc2)nc(-c2ccc(Cl)cc2)c1,84.4
17,Cc1ccnc(NC(=O)CCc2c[nH]c3ccccc23)c1,82.8
18,Cn1ccc(=Nc2ccc(NC(=O)c3ccc(N=c4ccn(C)c5ccc([N+](=O)[O-])cc45)cc3)cc2)cc1,90.8
19,CCOC(=O)C1CCCN(c2ncnc3c2cnn3-c2ccc(OC)cc2)C1 (centres undefined),98.5
20,COc1ccc(-c2nnc(SCC(=O)N3CCc4ccccc4C3)o2)cc1,85.6
21,CCOC(=O)N1CCN=C1SCc1ccc(C(F)(F)F)cc1,94.8
22,COc1ccc(-c2nnc(NC(=O)c3ccc([N+](=O)[O-])o3)o2)c(OC)c1,82.6

row,SMILES,viability [%]
1,O=[N+]([O-])c1ccc(-n2cnc3ccccc32)c([N+](=O)[O-])c1,95
2,Cc1ccc(S(=O)(=O)N(C)c2ccc(OCC(=O)OCc3ccc(C#N)cc3)cc2)cc1,95.1
3,CC(/C=C/c1ccccc1)=N\NC(N)=S,93.2
4,CC1CCC/C(=N\NC(=S)Nc2ccccc2)C1 (centres undefined),88.5
5,O=C(OCCN1C(=O)c2ccccc2C1=O)c1cc2ccccc2o1,99.3
6,CCN(CC)S(=O)(=O)c1ccc(/C=C/C(=O)OCC#N)cc1,91.9
7,Cc1ccnc(N2CCC(C(=O)Nc3cccc(C(F)(F)F)c3)CC2)n1,84.4
8,CCOC(=O)c1c(/N=C/N(C)C)sc(/C=N/Nc2ccccc2)c1-c1ccccc1Cl,83.2
9,CCOC(=O)NNc1ccccc1,101
10,COC(=O)C1C2c3ccccc3OC1(C)N=c1s/c(=C/c3cnn(C)c3C)c(=O)n12 (centres undefined),96.6
11,CCc1cc2c(=O)c(-c3cnn(-c4ccccc4)c3)c(C)oc2c(CN2CCCCC2)c1O,93.9
12,CC(NC(=O)c1ccccc1Br)C1CC2CCC1C2 (centres undefined),91.3
13,O=C(OCc1nc2ccccc2s1)c1ccc(Br)o1,93
14,Cc1cc(/C=C/C(=O)O)c(C)n1-c1ccc(Cl)cc1,95.7
15,CNc1cccccc1=S,90.6
16,NC(=O)CSc1nnc(COc2ccc3ccccc3c2)o1,92.6
17,COc1ccc2c(c1)CCc1c(C(=O)Nc3c(C)n(C)n(-c4ccccc4)c3=O)noc1-2,91.4
18,Cc1c(O)c(=O)n(-c2ccccc2)n1C,99.9
19,CC(C)(C)c1ccc(C(=O)CSc2n[nH]c(=O)[nH]c2=O)cc1,90.6
20,Cc1ccccc1Cn1ccc(=NCc2ccccc2)cc1,94.5
21,CC(=O)n1cc(/C=C2/N=C(c3ccccc3)OC2=O)c2ccccc21,87.7
22,O=C(CN1CCCCC1)Nc1nnc(-c2ccc([N+](=O)[O-])cc2)s1,84.5

row,SMILES,viability [%]
1,Cc1ccc(NC(=O)Cc2ccc(-c3ccccc3)cc2)nc1,92.4
2,CSc1cccc(NC(=O)CCS(=O)(=O)c2cccc3nonc23)c1,92.1
3,COC(=O)c1ccc(-n2cnc3ccccc32)nc1,85
4,COc1ccc(N2CCN(C(=O)c3ccc(CNc4c(N5CCOCC5)c(=O)c4=O)cc3)CC2)cc1,94.8
5,CN(C)c1ccc(/C=C2\N=C(C(C)(C)C)OC2=O)cc1,92
6,CCC(C)N1CCC2(CC1)N=c1c(c3c4c5c(C)c(O)c3c(O)c1=NC(=O)C(C)=CC=C[C@H](C)[C@H](O)[C@@H](C)[C@@H](O)[C@@H](C)[C@H](OC(C)=O)[C@H](C)[C@@H](OC)C=CO[C@@](C)(O5)C4=O)N2 (some centres undefined),85.8
7,Cc1c2c(nc3ccccc13)CCC(C)C2 (centres undefined),90.5
8,O=C1C(c2ccccc2)=[N+]([O-])c2ccccc21,88.2
9,COc1ccc(NC(=O)CSC2CCCCC2)cc1,105
10,COc1ccc(C2CC(=O)c3cnc(Nc4cc(C)cc(C)c4)nc3C2)cc1 (centres undefined),89.3
11,O=C(N/N=C/c1c(F)c(F)c(F)c(F)c1F)c1cccc(S(=O)(=O)N2CCOCC2)c1,84.2
12,COc1ccc(NC(=O)c2oc3ccc(S(=O)(=O)N4CCOCC4)cc3c2C)cc1,98.4
13,COc1cc2cc(C(c3nnnn3C(C)(C)C)N3CCc4ccccc43)c(=O)[nH]c2cc1OC (centres undefined),87.3
14,COc1ccc(C2=NC(=O)/C(=C\c3cc(OC)c(OC)c(OC)c3)O2)cc1,97.4
15,CCCCOC(=O)c1ccc(NC(=S)NC(=O)c2c(Br)c(C)nn2C)cc1,100
16,CN(CCO)c1cc(Sc2nc3ccccc3s2)c2nonc2c1[N+](=O)[O-],88.1
17,CCCSC1=C(C#N)C(c2ccc(Cl)cc2Cl)CC(=O)N1 (centres undefined),87.4
18,CN(C(=O)COC(=O)/C=C/c1ccc(Cl)c(Cl)c1)c1c(N)n(Cc2ccccc2)c(=O)[nH]c1=O,101
19,C=CCOc1c(Br)cc(CNc2nccs2)cc1OC,80.1
20,O=C(CCc1nnc(CCCc2ccccc2)o1)NCCCC1CCCC1,93.3
21,COc1ccc(N/C=C(\C2OC(=O)c3ccccc32)[N+](=O)[O-])cc1 (centres undefined),103
22,COc1ccc(N=N/C(=C\O)C(=O)c2cccs2)cc1,101

row,SMILES,viability [%]
1,Cc1nc(SCC(=O)Nc2ccc(OCc3ccccc3)cc2)n[nH]1,91.9
2,C=CCc1cccc2cc(C(=O)OCC(=O)c3ccccc3)c(=O)oc12,104
3,Cn1ccnc1C(=O)C1CCCN(Cc2cn[nH]c2-c2ccc(-c3ccccc3)cc2)C1 (centres undefined),86.1
4,O=C(OCc1csc(Nc2ccccc2)n1)c1ccc(Cl)cc1,90.1
5,CC(=O)c1cccc(Nc2nc(-c3cccnc3)cs2)c1,81
6,O=C(/C=C/c1ccc([N+](=O)[O-])cc1)NC1CC2CCC1C2 (centres undefined),89
7,CC(C)Oc1ccc(C(=O)N/N=C/c2ccc(-c3ccc(S(=O)(=O)Nc4ncccn4)cc3)o2)cc1,87
8,O=C(c1ccc([N+](=O)[O-])s1)N1CCN(c2ccc(C(F)(F)F)cn2)CC1,90
9,O=c1[nH]c(CN2CC=C(c3ccccc3)CC2)nc2cc(C(F)(F)F)ccc12,107
10,CC(C)CNC(=S)NC(=O)c1csc([N+](=O)[O-])c1,96.9
11,O=C(Nc1cc(C(F)(F)F)ccc1Cl)C(Sc1cccc[n+]1[O-])c1ccccc1 (centres undefined),85.9
12,CC1(C)CC(=O)c2cc(C(=O)NNc3ccccc3)c(=O)n(-c3ccccc3)c2C1,96.8
13,COc1ccc(NC(=O)CSc2nnc(-c3ccccn3)n2N)cc1Cl,92
14,CSc1nn(-c2ccc(C(=O)OCC(=O)NC(=O)NC(C)C)cc2)c(=S)s1,86.6
15,COc1cc2c(cc1OC)CN(CCC(=O)c1ccc(Br)cc1)CC2,96.2
16,C#CCCc1cscc1/C=[N+](\[O-])c1ccc(C(=O)OCC)cc1,102
17,Cn1cnnc1SCc1ccc(-c2ccc(Br)cc2)o1,92.6
18,Cc1ccc(NC(=O)/C(Cl)=C\c2ccccc2)cc1,97.2
19,CCc1ccc(/C=C2/C(=O)N(C)C(=S)N2CC(=O)OC)s1,99.8
20,Oc1ccc(/C=N/n2c3ccccc3c3ccccc32)cc1,81.2
21,Cc1ccc(N2C(=O)C(F)(F)C2c2ccccc2)cc1 (centres undefined),95.3

# Source: PubChem BioAssay AID435019 (Southern Research Specialized Biocontainment Screening …, 2010)
